Assay outcomes: PubChem BioAssay, The Scripps Research Institute Molecular Screening Center
SRC1 TRFRET art: flags TR-FRET format artefacts in PPARgamma SRC-1 recruitment agonist screen; TR-FRET ratio at 8 µM; TR-FRET detection artefact counter-screen, emission ratio; active compounds read high; AID 1051; actives 0.34% (n = 99,000); in the data active = TR-FRET ratio above about 2300
PPARg SRC-2 ag: agonists of SRC-2 recruitment by human PPARgamma; P37231; PPARgamma LBD-SRC-2 recruitment, biochemical; activation, % at 8 µM; actives 0.34% (n = 200,000); AID 1032;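 note: 0% = vehicle and 100% = reference agonist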
Target sequence (P37231 whole entry, looked up, the tested form may be a part): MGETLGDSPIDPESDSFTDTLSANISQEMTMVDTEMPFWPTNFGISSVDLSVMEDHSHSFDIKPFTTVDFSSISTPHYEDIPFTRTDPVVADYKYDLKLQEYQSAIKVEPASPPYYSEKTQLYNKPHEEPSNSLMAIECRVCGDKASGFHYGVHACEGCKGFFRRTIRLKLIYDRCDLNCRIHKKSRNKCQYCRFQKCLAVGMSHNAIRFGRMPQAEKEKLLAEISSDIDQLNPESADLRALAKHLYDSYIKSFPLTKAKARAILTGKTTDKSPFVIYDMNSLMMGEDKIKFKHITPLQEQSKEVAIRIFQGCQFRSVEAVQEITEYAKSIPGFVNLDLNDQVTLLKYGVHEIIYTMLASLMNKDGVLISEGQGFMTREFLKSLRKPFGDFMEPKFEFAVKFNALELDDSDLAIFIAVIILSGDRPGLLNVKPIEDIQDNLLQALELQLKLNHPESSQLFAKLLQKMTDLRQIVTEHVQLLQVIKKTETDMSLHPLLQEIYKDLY
PPARg SRC1 recr: agonists of human PPARgamma SRC-1 coactivator recruitment. activation, % at 8 µM. P37231. PPARgamma-SRC-1 coactivator recruitment biochemical assay. actives 0.41% (n = 200,000); in the data active = activation above about 19%;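 note: 0% = DMSO and 100% = reference agonist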
PPARg SRC3 recr: agonists of human PPARgamma SRC-3 coactivator recruitment; AID 731; actives 0.26% (n = 200,000); P37231; biochemical PPARgamma/SRC-3 coactivator recruitment assay; activation, % at 8 µM; in the data active = activation above about 23%;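 note: 0% = DMSO and 100% = reference agonist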
SRC3 TRFRET art: TR-FRET artefact, counter-screen to PPARgamma/SRC-3 agonist assay. PPARgamma/SRC-3 format; active compounds read high. TR-FRET ratio at 8 µM. actives 0.39% (n = 99,000); in the data active = TR-FRET ratio above about 2000
SRC2 TRFRET art: TR-FRET artefact, counter-screen to PPARgamma/SRC-2 agonist assay. actives 0.4% (n = 200,000). active compounds read high. TR-FRET ratio at 8 µM; in the data active = TR-FRET ratio above about 2000
PPARg SRC2 ag: human PPARgamma SRC-2 recruitment agonism, confirmation. actives 52% (n = 790). AID 1297. activation, % at 8 µM. biochemical SRC-2 recruitment by PPARgamma. shares compounds with PPARg SRC3 recr;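 note: 0% = vehicle alone and 100% = reference agonist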
PPARg SRC1 ag: human PPARgamma SRC-1 recruitment agonism, confirmation; shares compounds with PPARg SRC3 recr; PPARgamma–SRC-1 coactivator recruitment biochemical assay; activation, % at 8 µM; actives 43% (n = 790); in the data active = activation above about 20%;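 note: 0% = vehicle wells and 100% = reference agonist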
PPARg SRC3 ag: human PPARgamma SRC-3 recruitment agonism, confirmation; shares compounds with PPARg SRC3 recr; actives 29% (n = 790); activation, % at 8 µM; biochemical PPARgamma-SRC-3 coactivator recruitment, agonist mode; in the data active = activation above about 24%;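 note: 0% = vehicle wells and 100% = reference agonist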
Active calls of the source: *; nt = not tested or not shown. This is a sample that favours compounds with a hit; in the whole collection about 0.84% have one here. Cut-off read from the data, not from the text of the source, unless noted: active = activation above about 22%; inactive = the rest.

SMILES | SRC1 TRFRET art | PPARg SRC-2 ag | PPARg SRC1 recr | PPARg SRC3 recr | SRC3 TRFRET art | SRC2 TRFRET art | others
c1cncc(CNC2CCCC2)c1 | 3393* | 0.1 | 40.1* | -1.4 | 1585 | 1583
Cc1c2ccncc2c(C)c2c1[nH]c1ccccc12 | 2068 | 7.6 | 26.9* | 6.3 | 1767 | 1611
CC(C)CN1CCN(Cc2cccc3c2OCO3)CC1CCO (stereo not drawn) | 1889 | 3.2 | -3.5 | 2.3 | 1395 | 1668
COc1ccc(C(=O)C(C)(C)NO)cc1 | nt | 3.4 | 2.5 | 27.5* | nt | 1650
O=C1Nc2ccccc2/C1=C/c1cnc[nH]1 | nt | 17.4 | 12.4 | 33.2* | nt | 1808
Cc1cccc(NP(=O)(Oc2ccccc2F)Oc2ccccc2F)c1C | 2320* | -4.5 | 7.1 | 2.4 | 1742 | 1715
Cc1cccc(-n2c(-c3ccccc3)nc3ccccc3c2=O)n1 | 1760 | -4.7 | -0.5 | -0.1 | 1686 | 1480
Cc1cccc(N=Cc2c(O)n(-c3ccccc3C)c(=O)[nH]c2=O)c1 | nt | 0.3 | -1.6 | -10.2 | nt | 1341
Cn1c(=O)cc(SCC(=O)N2CCC3(CC2)OCCO3)c2ccccc21 | nt | 38.7* | 43.8* | 60.3* | nt | 2418* | PPARg SRC2 ag=33.0*;PPARg SRC1 ag=20.2*;PPARg SRC3 ag=22.8
Cc1ccccc1-n1c(O)c(C=Nc2ccc(N(C)C)cc2)c(=O)[nH]c1=O | nt | 22.7* | 15.2 | 25.7* | nt | 2050* | PPARg SRC2 ag=6.8;PPARg SRC1 ag=10.1;PPARg SRC3 ag=5.3
C/C(=C/C=C/[C@@H](C)C(=O)O)[C@H]1CN[C@H](C(=O)O)[C@H]1CC(=O)O | 1901 | 7.3 | 0.2 | 3.2 | 1657 | 1455
c1ccc2c(c1)[nH]c1cnccc12 | 1918 | 4.8 | 8.4 | 5.7 | 1611 | 1759
CC(C)(C)C(=O)OCC12CCC(O1)C1(C)C(=O)OCC21 (stereo not drawn) | 1795 | 2.4 | -0.6 | 4.5 | 1633 | 1654
CC(C)(C)C(=O)c1cn(Cc2ccccc2)c2ccccc12 | 1852 | 6.2 | -4.3 | 1.0 | 1462 | 1386
COc1ccc(C(=O)C23CN4CN(CN(C4)C2)C3)cc1 | 1575 | 3.3 | -6.5 | -6.0 | 1554 | 1613
C=CCn1c(O)c(C=Nc2ccc(N(CC)CC)cc2)c(=O)[nH]c1=O | nt | 17.9 | 7.5 | 25.8* | nt | 1780 | PPARg SRC2 ag=8.7;PPARg SRC1 ag=9.5;PPARg SRC3 ag=8.5
